Screening results as filed in PubChem BioAssay.
MazF activator = activators of E. coli MazEF toxin-antitoxin RNase, primary screen, biochemical, fluorescence, uHTS; Endoribonuclease toxin MazF (Escherichia coli (strain K12)), P0AE70; FAM/BHQ RNA-DNA oligo cleavage fluorescence, 5 h; activation, % at 20 µM; hit rate 0.32% among 350,000; AID 504720, 2011; in the data active = activation above about 50%
BoNT-F LC inh = BoNT/F light chain protease inhibitors, primary screen, biochemical, flow cytometry, MLPCN library; inhibition, % at 10 µM; AID 588497, 2011; Multiplex microsphere protease cleavage assay; Botulinum neurotoxin type F light chain protease (Clostridium botulinum); hit rate 0.22% among 360,000; in the data active = inhibition above about 35%, passing the limit was not always enough; inconclusive = no clear call, values can overlap the other calls; also: plate controls were buffer without enzyme for full effect and enzyme alone for no effect
Anthrax LF prot = Bacillus anthracis LF protease inhibitors, primary screen, biochemical, multiplex microsphere, MLPCN library | Lethal factor (Bacillus anthracis), P15917 | multiplex microsphere protease cleavage assay | inhibition, % at 10 µM | hit rate 0.12% among 360,000 | AID 588501, 2011; also: plate controls were buffer without enzyme for full effect and enzyme alone for no effect
Target sequence (P15917 whole entry, looked up): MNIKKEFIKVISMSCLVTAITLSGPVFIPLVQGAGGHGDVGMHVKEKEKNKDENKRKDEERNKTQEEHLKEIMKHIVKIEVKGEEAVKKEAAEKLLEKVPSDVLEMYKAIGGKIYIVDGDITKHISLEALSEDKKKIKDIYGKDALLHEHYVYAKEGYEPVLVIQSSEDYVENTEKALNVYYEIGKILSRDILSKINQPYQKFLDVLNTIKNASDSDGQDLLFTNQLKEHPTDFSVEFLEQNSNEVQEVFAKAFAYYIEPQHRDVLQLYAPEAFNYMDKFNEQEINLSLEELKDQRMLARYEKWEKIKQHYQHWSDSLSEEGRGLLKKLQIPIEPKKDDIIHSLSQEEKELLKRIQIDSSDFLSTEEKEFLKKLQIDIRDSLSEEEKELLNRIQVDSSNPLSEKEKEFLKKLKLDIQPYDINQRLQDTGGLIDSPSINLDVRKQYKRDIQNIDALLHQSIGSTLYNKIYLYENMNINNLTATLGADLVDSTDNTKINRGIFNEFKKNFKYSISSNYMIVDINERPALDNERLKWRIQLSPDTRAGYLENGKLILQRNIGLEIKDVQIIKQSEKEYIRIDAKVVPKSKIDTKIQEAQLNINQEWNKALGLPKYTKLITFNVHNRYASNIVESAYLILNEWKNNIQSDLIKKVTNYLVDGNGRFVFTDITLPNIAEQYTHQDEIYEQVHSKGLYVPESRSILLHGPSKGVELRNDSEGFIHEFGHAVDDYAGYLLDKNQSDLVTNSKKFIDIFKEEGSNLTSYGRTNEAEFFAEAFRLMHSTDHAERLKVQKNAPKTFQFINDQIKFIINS
BoNT A protease = BoNT/A light chain protease inhibitors, primary screen, biochemical, flow cytometry, MLPCN library. Botulinum neurotoxin type A light chain protease (Clostridium botulinum A str. ATCC 3502). multiplex microsphere protease substrate cleavage. inhibition, % at 10 µM. hit rate 0.17% among 360,000. AID 588499, 2011; also: plate controls were buffer without enzyme for full effect and enzyme alone for no effect
Bead autofluor = flagged as autofluorescent in microsphere protease counterscreen | compound autofluorescence counterscreen, microsphere flow cytometry; hits give high values | fluorescence intensity (test concentration not listed) | hit rate 3.1% among 360,000 | AID 624483; in the data active = fluorescence intensity above about 16000; inconclusive = no clear call, values can overlap the other calls
SSB-PriA inh = inhibitors of Klebsiella pneumoniae PriA binding to SSB C-terminal tail, primary screen, biochemical, AlphaScreen | AlphaScreen SSBct-PriA binding, biotinylated peptide | inhibition, % at 33 µM | hit rate 0.6% among 430,000 | AID 1272365, 2023; in the data active = inhibition mostly above about 37%, no sharp cut-off; inactive = mostly below about 20%;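 also: plate controls were negative control peptide for no effect and reference peptide for full effect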
An asterisk follows results filed as active; ? = inconclusive; nt = not tested or not shown. The list is not random: actives were taken first. Their share in the collection is about 3.3%. Rule as the data show it, unless noted: active = inhibition above about 30%; inconclusive = no clear call, values can overlap the other calls; inactive = below that.

SMILES	MazF activator	BoNT-F LC inh	Anthrax LF prot	BoNT A protease	Bead autofluor	SSB-PriA inh
CCCCn1c(NS(=O)(=O)c2ccc(C)cc2)c(S(=O)(=O)c2ccc(C)cc2)c2nc3ccccc3nc21	nt	nt	nt	nt	nt	62*
Cc1ccc(N2CCCS2(=O)=O)cc1NC(=O)C(=O)NCc1ccc(Cl)cc1	nt	nt	nt	nt	nt	-20
Cc1c(Cl)cccc1NC(=O)C(=O)NCC[C@H](O)c1ccc2c(c1)OCO2	nt	nt	nt	nt	nt	-1
COc1ccc(S(=O)(=O)NCc2ccncc2)cc1OC	5	-2	0	-2	23943*	-5
Clc1cccc(Cc2ccc(Cl)nn2)c1	6	14	0	2	4694	-15
COc1cc(C(=S)N2CCCC2)cc(OC)c1O	6	-1	-2	0	20756*	-13
Cc1nc2scc(C)n2c(=O)c1NC(=O)CC1CCCCC1	nt	nt	nt	nt	nt	-11
Cn1cc(S(=O)(=O)N2CCCN(C(=O)c3ccc(C(F)(F)F)nc3)CC2)cn1	nt	nt	nt	nt	nt	-10
COc1ccc(S(=O)(=O)NCCSCc2ccccc2C)cc1Br	-12	0	-2	1	16146*	-9
O=S(=O)(Nc1cccc2cccnc12)c1ccc(S(=O)(=O)N2CCCC2)cc1	-7	-16	-9	-1	4357	45*
Oc1c(Cl)cc(Cl)cc1/C=C/c1ccc2cccc(O)c2n1	-9	-6	-1	0	2267	-18
Brc1ccc2c(c1)C=C(c1nnc(-c3ccccn3)o1)CO2	nt	nt	nt	nt	nt	7
O=C(NCCn1ncc2c(=O)n(Cc3cccc(F)c3)cnc21)C12CC3CC(CC(C3)C1)C2	nt	nt	nt	nt	nt	-3
CSc1ccccc1C(=O)NCCSc1ccccc1	3	-2	-4	-1	16492*	-12
Cc1ccc(S(=O)(=O)n2cnc3ccccc32)cc1	6	2	-4	1	16399*	-11
CCOc1ccccc1NC(=O)c1csc(Nc2ccc(OC(F)F)cc2)n1	nt	nt	nt	nt	nt	-17
O=C(Nc1cccn(Cc2c(Cl)cccc2Cl)c1=O)c1ccc(Cl)cc1Cl	3	-6	-8	0	6515	-2
Cc1ccccc1NC(=O)CC1SC(=Nc2nccs2)N(C)C1=O (configuration not stated)	nt	nt	nt	nt	nt	0
O=C(CN1C(=O)C2(OCCCO2)c2ccccc21)NCc1ccccc1	-10	-4	-4	-3	17108*	-1
COc1ccccc1OCC(=O)NCC1CCN(C)CC1	nt	nt	nt	nt	nt	-7
CCCCCCOc1ccc(C(=O)O)cc1	7	0	1	0	4376	0
COc1ccc(Nc2nc(N)nc(C(F)(F)F)n2)c(OC)c1	4	6	-9	6	17527*	-2
c1coc(-c2nc(-c3ccco3)c(-c3ccco3)nc2-c2ccco2)c1	6	nt	nt	nt	nt	43*
CC(OC(=O)CCC1CCCC1)C(=O)Nc1ccccc1[N+](=O)[O-] (configuration not stated)	-2	-4	1	3	4992	43*
CCc1cc(=O)oc2cc3oc(C)c(C)c3cc12	5	5	1	?	19139*	2
SMILES	MazF activator	BoNT-F LC inh	Anthrax LF prot	BoNT A protease	Bead autofluor	SSB-PriA inh
CCSc1nnc(NC(=O)c2csc3c2CCCC3)s1	-11	1	-1	0	22354*	-9
COc1ccc(OC)c(C2=Nn3c(nnc3-c3cccc(OC(C)C)c3)SC2)c1	-5	-5	-15	-1	16655*	-7
O=C(Nc1nc2c(s1)CN(C(=O)c1cc(-c3ccccc3)on1)CC2)c1ccoc1	nt	nt	nt	nt	nt	-4
CC(C)N=Cc1c(O)[nH]c2ccccc12	-2	-4	-2	-2	21450*	-2
CCOC(=O)CCP(=O)(O)C(C)(O)c1ccccc1 (configuration not stated)	0	0	1	2	18987*	-11
CC1=CC(C)(C)N=C(Nc2nc(C)c3cc(C)cc(C)c3n2)N1	-6	1	-3	0	6348	2
Cc1ccc(C(=O)NNC(=O)c2ccc(S(=O)(=O)N3CCOCC3)cc2)cc1	2	-14	5	-1	3594	1
